From PubChem BioAssay (NCATS)
Results filed as inconclusive are left out. The source made the active and inactive calls. Calls follow the shape of the dose curve; as a rule, active = well fitted inhibition curve with a large enough effect; inconclusive = small, poorly fitted or top-dose-only effect, or effect the other way; inactive = flat fitted curve, though single readings scatter. Residues, ends and D or L forms follow the SMILES beside them. *: point of attachment. Cbz = O=C(OCc1ccccc1)*

assay: Quantitative high throughput screen for delayed death inhibitors of the malarial parasite plastid, 48 hour incubation (AID 488752); conditions: Plasmodium falciparum growth; series mostly up to 28.7 µM; activity change, negative = inhibition: at the top concentration; also: nearly all actives have a fitted effect of over 65% in size
Excerpt: NIH Molecular Libraries Probe Production Network [MLPCN]
NIH Chemical Genomics Center [NCGC]
Assay Provider: David Fidock and Eric Ekland, Columbia University
The goal of this screen is to discover new antimalarial compounds that act by inhibiting the development of the apicoplast in the malarial parasite Plasmodium falciparum. The biochemical processes that make this organelle essential for erythrocytic stage parasites are not well understood. However, antibiotics, such as azithromycin and tetracycline, which target the apicoplast translational machinery, have a potent antimalarial effect.
We have developed a cell-based assay that measures parasite growth based on the expression of an integrated copy of a firefly luciferase reporter. To detect small molecules that cause this 'delayed death' phenotype, erythrocytes infected with the luciferase-expressing parasites were incubated with compounds for either one or two generations, corresponding to 48 and 96 hours, respectively. Compounds that inhibit parasite growth in the second generation, but not the first, should be enriched in antimalarials that target the apicoplast. Growth inhibition is detected by a decrease in luciferase activity
Four microliters of culture medium (RPMI 1640 with 0.5% w/v Albumax (GIBCO), 24 mM sodium bicarbonate and 10 ug/mL gentamycin) were dispensed by a Multi-drop Combi into white solid 1536-well plates (Grenier) and 23 nL compound was added by a pin tool. Four microliters of infected erythrocytes (2% hematocrit, 0.1% parasitemia final concentration) in culture medium were dispensed and the plates incubated for 48 hours at 37 C in 5% CO2. Two microliters of luciferase detection reagent was added and luminescence was detected by a ViewLux (PerkinElmer) reader
% is scaled to controls: 0 for no effect and ±100 for the full control effect; potency is read from the fitted curve at half-maximal effect.

Which “activity change, negative = inhibition” value does the source give for `CC1CCN=C(N)S1` (stereo not given) here?
The value was -3.97% (inactive).

With `Cc1nc(N=Nc2cc(S(=O)(=O)O)c3cc([N+](=O)[O-])cc(S(=O)(=O)O)c3c2)c(COP(=O)(O)O)c(C=O)c1O` as the compound, how does the “activity change, negative = inhibition” value read?
The value was 3.6% (inactive).

Which “activity change, negative = inhibition” value does the source give for `COC(=O)[C@H](NC(=O)c1cc(-c2ccccc2)nc2ccccc12)c1ccccc1` here?
The value was 11.2% (inactive).

With `O=c1[nH]ccc2c(O)cccc12` as the compound, how does the “activity change, negative = inhibition” value read?
The value was -10.9% (inactive).

With `COc1cc(CNC(=O)CCCCCCC(C)C)ccc1O` as the compound, how does the “activity change, negative = inhibition” value read?
The value was 5.59% (inactive).

With `CCN1C(=O)C=CC1=O` as the compound, how does the “activity change, negative = inhibition” value read?
The value was -1.62% (inactive).

For `CC(C)NC[C@H](O)COc1ccc(CC(N)=O)cc1`, which Potency is on record?
The Potency was “inactive”.

Which “activity change, negative = inhibition” value does the source give for `NC/C=C\C(=O)O` here?
Its value is -5.17% (inactive).

For `CCN(c1nc(N)c(C(=O)N=C(N)N)nc1Cl)C(C)C`, which “activity change, negative = inhibition” value is on record?
Its value is -44.7% (inactive).

With `O=C(O)Cc1ccc(O)c(O)c1` as the compound, how does the “activity change, negative = inhibition” value read?
The value was -15.5% (inactive).

With `CCCn1c(=O)c2[nH]c(-c3ccc(S(=O)(=O)O)cc3)nc2n(CCC)c1=O` as the compound, how does the “activity change, negative = inhibition” value read?
The value was -6.88% (inactive).

With `NC(N)=NC(N)=Nc1ccccc1` as the compound, how does the “activity change, negative = inhibition” value read?
The value was -2.9% (inactive).

With `COc1cc(N)c(Cl)cc1C(=O)OCCN1CCCCC1` as the compound, how does the “activity change, negative = inhibition” value read?
Its value is 16.5% (inactive).

For `CN[C@H](CC(=O)O)C(=O)O`, which “activity change, negative = inhibition” value is on record?
The value was -1.53% (inactive).

With `O=C(O)c1cc2cc(F)ccc2[nH]1` as the compound, how does the “activity change, negative = inhibition” value read?
Its value is -0.232% (inactive).

For `CC(=O)N[C@@H](Cc1c[nH]c2ccccc12)C(=O)OCc1cc(C(F)(F)F)cc(C(F)(F)F)c1`, which “activity change, negative = inhibition” value is on record?
Its value is -15.3% (inactive).

For `CC(N)=NCCCC[C@@H](N)C(=O)O`, which “activity change, negative = inhibition” value is on record?
The value was 13.5% (inactive).

For `N#Cc1cc2nc(O)c(O)nc2cc1[N+](=O)[O-]`, which “activity change, negative = inhibition” value is on record?
The value was 0.607% (inactive).

With `Oc1cc2c(cc1O)C(c1ccccc1)CNCC2` (stereo not given) as the compound, how does the “activity change, negative = inhibition” value read?
The value was 13.2% (inactive).

For `O=C1Nc2ccc(I)cc2/C1=C/c1cc(Br)c(O)c(Br)c1`, which “activity change, negative = inhibition” value is on record?
The value was -91.3% (inactive).

With `O=C(O)c1cc(=O)cc(C(=O)O)[nH]1` as the compound, how does the “activity change, negative = inhibition” value read?
The value was 2.37% (inactive).

For `COc1cc(C(O)C(=O)O)ccc1O` (stereo not given), which “activity change, negative = inhibition” value is on record?
Its value is 11.8% (inactive).

Which “activity change, negative = inhibition” value does the source give for `CC(=O)[C@H]1CCC2C3CC=C4C[C@@H](OS(=O)(=O)O)CC[C@]4(C)C3CC[C@@]21C` (stereo not given in full) here?
The value was 10% (inactive).

For `O=c1cc(-c2ccccc2)[nH]c2nc(Cl)ccc12`, which “activity change, negative = inhibition” value is on record?
Its value is 9.68% (inactive).

Which “activity change, negative = inhibition” value does the source give for `Cn1c(=O)c2[nH]c(-c3ccc(S(=O)(=O)O)cc3)nc2n(C)c1=O` here?
Its value is -11.6% (inactive).

For `NC(C(=O)N[C@@H]1C(=O)N2C(C(=O)O)=C(Cl)CS[C@H]12)c1ccccc1` (stereo not given in full), which “activity change, negative = inhibition” value is on record?
Its value is -1.84% (inactive).

For `CC(N)(Cc1ccc(O)cc1)C(=O)O` (stereo not given), which “activity change, negative = inhibition” value is on record?
The value was -14.3% (inactive).

Which “activity change, negative = inhibition” value does the source give for `CCCc1c(OCCCOc2ccc(OCC(=O)O)cc2)ccc(C(C)=O)c1O` here?
Its value is 3.62% (inactive).

Which “activity change, negative = inhibition” value does the source give for `O=c1cc(O)cc(/C=C/c2ccc(O)c(O)c2)o1` here?
The value was 7.83% (inactive).

With `CC(C)[C@H](NC(=O)OCc1ccccc1)C(=O)N[C@H](C=O)Cc1ccccc1` (Cbz-Val-Phe-aldehyde) as the compound, how does the Potency read?
Its Potency is 2.94 µM (active).

For `COc1ccc(CCN(C)CCc2ccc(OC)c(OC)c2)cc1OC`, which “activity change, negative = inhibition” value is on record?
Its value is -3.88% (inactive).

For `Cn1c(=O)c2c(nc(/C=C/c3cccc(Cl)c3)n2C)n(C)c1=O`, which “activity change, negative = inhibition” value is on record?
Its value is 6.15% (inactive).

For `Cc1cccc(C(=O)NCN2CCN(c3ccccc3C#N)CC2)c1`, which “activity change, negative = inhibition” value is on record?
Its value is 16.6% (inactive).

Which “activity change, negative = inhibition” value does the source give for `CC(C)(C)NCC(O)COc1cccc2[nH]c(=O)[nH]c12` (stereo not given) here?
Its value is 0.224% (inactive).

For `CC(C)C[C@H](NC(=O)C1OC1C(=O)O)C(=O)NCCCCN=C(N)N` (stereo not given in full), which Potency is on record?
The Potency was 5.86 µM (active).

Which “activity change, negative = inhibition” value does the source give for `c1ccc(C2CN3CCSC3=N2)cc1` (stereo not given) here?
Its value is -9.79% (inactive).

Which “activity change, negative = inhibition” value does the source give for `CC[N+](CC)(CC)CC(=O)Nc1c(C)cccc1C` here?
Its value is -0.773% (inactive).

With `NS(=O)(=O)c1cccc2c1c([N+](=O)[O-])cc1nc(O)c(O)nc12` as the compound, how does the “activity change, negative = inhibition” value read?
Its value is 19% (inactive).

Which “activity change, negative = inhibition” value does the source give for `OC[C@H]1NC[C@@H](O)[C@@H]1O` here?
Its value is 0.803% (inactive).

Which “activity change, negative = inhibition” value does the source give for `NC(=O)c1cc[n+](CC2=C(C(=O)O)N3C(=O)[C@@H](NC(=O)[C@@H](c4ccccc4)S(=O)(=O)[O-])[C@H]3SC2)cc1` here?
Its value is -0.442% (inactive).
